Measured values as given in PubChem BioAssay (NCI).
About 83,000 compounds went through this panel and 20% of them were active in at least one assay; those are over-represented in the sample as a whole.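 Cells were grown in 96-well plates and exposed to the test compound at a single concentration for 48 hours; results are reported as percent growth, with values below 10 considered active.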 The source made the active and inactive calls.

What was measured:
Assay in all cases: NCI-60 one-dose screen, 48 h (100 = growth as untreated, 0 = no growth, -100 = all killed)
Settings in all cases: 10 µM unless noted
SK-MEL-2 melanoma = test system: SK-MEL-2 melanoma
EKVX NSCLC = test system: EKVX NSCLC
SN12C renal = test system: SN12C renal
UO-31 renal = test system: UO-31 renal
TK-10 renal = test system: TK-10 renal
ACHN renal = test system: ACHN renal
CAKI-1 renal = test system: CAKI-1 renal
A498 renal = test system: A498 renal
CCRF-CEM leukemia = test system: CCRF-CEM leukemia
MOLT-4 leukemia = test system: MOLT-4 leukemia

Measured: growth

CCn1c(Cc2ccccc2Nc2c(Cl)cccc2Cl)nnc1SCC(=O)Nc1ccccc1C(F)(F)F
inactive: SK-MEL-2 melanoma 79.9% | EKVX NSCLC 82.8% | SN12C renal 77.1% | UO-31 renal 74.8% | TK-10 renal 88% | ACHN renal 106% | CAKI-1 renal 87.1% | A498 renal 64.5% | CCRF-CEM leukemia 108% | MOLT-4 leukemia 70.2%

CC(=O)O[C@H]1CC[C@]2(C)[C@H]3CC=C4[C@@H]5CC(C)(C)CC[C@]5(C(=O)OCC(COC(=O)C(Cl)Cl)(COC(=O)C(Cl)Cl)NC(=O)C(Cl)Cl)CC[C@@]4(C)[C@]3(C)CC[C@H]2C1(C)C
inactive: SK-MEL-2 melanoma 77.7% | EKVX NSCLC 65% | SN12C renal 71.8% | UO-31 renal 62.5% | TK-10 renal 78.1% | ACHN renal 62.4% | CAKI-1 renal 63% | A498 renal 93.2% | CCRF-CEM leukemia 64.8% | MOLT-4 leukemia 44.9%

Cc1cc([N+](=O)[O-])c(C)cc1N
inactive: SK-MEL-2 melanoma 107% | EKVX NSCLC 101% | SN12C renal 106% | UO-31 renal 77.6% | TK-10 renal 102% | ACHN renal 103% | CAKI-1 renal 92.8% | A498 renal 87.2% | CCRF-CEM leukemia 106% | MOLT-4 leukemia 101%

CC(C)(c1ccccc1)c1cc(O)c(C(C)(C)c2ccccc2)cc1O
inactive: SK-MEL-2 melanoma 10.4% | EKVX NSCLC 33% | SN12C renal 22.4% | UO-31 renal 17.2% | TK-10 renal 36.1% | ACHN renal 44% | CAKI-1 renal 31.6% | CCRF-CEM leukemia 15.3%
active: A498 renal 8.74% | MOLT-4 leukemia -17.8%

C[C@@H]1CC2C3CCC4=CC(=O)C=C[C@]4(C)[C@@]3(Cl)[C@@H](O)C[C@]2(C)[C@@]1(OC(=O)c1ccco1)C(=O)CCl (stereo not given in full)
inactive: SK-MEL-2 melanoma 76.6% | EKVX NSCLC 61.5% | SN12C renal 35.4% | UO-31 renal 30.5% | TK-10 renal 95.6% | ACHN renal 82.4% | CAKI-1 renal 62.2% | A498 renal 99% | CCRF-CEM leukemia 30% | MOLT-4 leukemia 31.5%

O=C(Nc1ccc(Cl)cc1)c1cc(-c2ccc(Cl)cc2)c2sc(=O)[nH]c2n1
active: SK-MEL-2 melanoma -29.3% | EKVX NSCLC 9.13% | SN12C renal -9.7% | UO-31 renal -5.54% | TK-10 renal 0.672% | ACHN renal 0.731% | CAKI-1 renal 8.17% | A498 renal -43.8% | CCRF-CEM leukemia 5.46% | MOLT-4 leukemia -24.2%

CCc1c(C)c2ccc(O)c(-c3cc(-c4ccccc4)c(C#N)c(=O)[nH]3)c2oc1=O
inactive: SK-MEL-2 melanoma 117% | EKVX NSCLC 101% | SN12C renal 105% | UO-31 renal 62.9% | TK-10 renal 124% | ACHN renal 103% | CAKI-1 renal 70% | A498 renal 116% | CCRF-CEM leukemia 103% | MOLT-4 leukemia 98.3%

O=C(c1ccc(OCCN2CCCCC2)cc1)c1c(-c2ccc(O)cc2)sc2cc(O)ccc12
inactive: SK-MEL-2 melanoma 102% | EKVX NSCLC 83.3% | SN12C renal 80.4% | UO-31 renal 67.1% | TK-10 renal 129% | ACHN renal 91.5% | CAKI-1 renal 76% | A498 renal 90.9% | CCRF-CEM leukemia 59.7% | MOLT-4 leukemia 76.3%

NC(N)=NC1CCCCC1
inactive: SK-MEL-2 melanoma 101% | EKVX NSCLC 93% | SN12C renal 103% | UO-31 renal 84.7% | TK-10 renal 84.1% | ACHN renal 103% | CAKI-1 renal 93.9% | A498 renal 98.1% | CCRF-CEM leukemia 90.3% | MOLT-4 leukemia 92.5%

O=C(Nc1ccccc1)c1cc2ccccc2s1
inactive: SK-MEL-2 melanoma 72.2% | EKVX NSCLC 85.5% | SN12C renal 91.4% | UO-31 renal 71.2% | TK-10 renal 98.7% | ACHN renal 94.2% | CAKI-1 renal 78.8% | A498 renal 91.7% | CCRF-CEM leukemia 44.3% | MOLT-4 leukemia 83.3%

COc1cc(C2CC(=O)Nc3c2cnn3C)cc(OC)c1OC (stereo not given)
inactive: SK-MEL-2 melanoma 113% | EKVX NSCLC 119% | SN12C renal 114% | UO-31 renal 90.7% | TK-10 renal 117% | ACHN renal 108% | CAKI-1 renal 106% | A498 renal 113% | CCRF-CEM leukemia 114% | MOLT-4 leukemia 102%

O=c1oc2ccccc2cc1-c1cc(-c2ccc(-c3cc(-c4cc5ccccc5oc4=O)nc(-c4cc5ccccc5oc4=O)c3)cc2)cc(-c2cc3ccccc3oc2=O)n1
inactive: SK-MEL-2 melanoma 106% | EKVX NSCLC 96% | SN12C renal 102% | UO-31 renal 88.3% | TK-10 renal 129% | ACHN renal 100% | CAKI-1 renal 105% | A498 renal 98.1% | CCRF-CEM leukemia 92.9% | MOLT-4 leukemia 86.8%

O=C1SCN(Cc2ccccc2)CN1Cc1ccccc1
inactive: SK-MEL-2 melanoma 101% | EKVX NSCLC 101% | SN12C renal 96.3% | UO-31 renal 57.9% | TK-10 renal 111% | ACHN renal 107% | CAKI-1 renal 95.9% | A498 renal 78.2% | CCRF-CEM leukemia 61.3% | MOLT-4 leukemia 71.8%

CC(C)c1ccc2c(c1)CCC1C2CCCC1(C)NCc1ccccc1 (stereo not given)
inactive: SK-MEL-2 melanoma 26.8% | EKVX NSCLC 80.3% | SN12C renal 66.9% | UO-31 renal 45.4% | TK-10 renal 95% | ACHN renal 90.6% | CAKI-1 renal 63.1% | A498 renal 91.5% | CCRF-CEM leukemia 48.3% | MOLT-4 leukemia 39.9%

CC(=O)c1ccc(Br)c([N+](=O)[O-])c1
active: CAKI-1 renal -7.58%
inactive: SK-MEL-2 melanoma 102% | EKVX NSCLC 104% | SN12C renal 104% | UO-31 renal 90.7% | TK-10 renal 91.5% | ACHN renal 111% | A498 renal 76.9% | CCRF-CEM leukemia 98.1% | MOLT-4 leukemia 96.8%

C=C[C@H]1CCC/C=C/[C@@H]2C[C@H](O)C[C@H]2[C@H](O)/C=C/C(=O)O1
active: SK-MEL-2 melanoma -37.9% | EKVX NSCLC 3.38% | SN12C renal 5.71% | UO-31 renal -11.2% | TK-10 renal -45.6% | ACHN renal 5.96% | CAKI-1 renal -1.92% | A498 renal -48.7% | CCRF-CEM leukemia 7.38% | MOLT-4 leukemia 0.424%

COc1cnc2c(c1)C(=O)c1c-2n(CCCN2CCN(C)CC2)c(=O)c2cc(Cl)ccc12
inactive: SK-MEL-2 melanoma 32.3% | EKVX NSCLC 51.5% | SN12C renal 43% | UO-31 renal 40.1% | TK-10 renal 48.5% | ACHN renal 18.4% | CAKI-1 renal 45.3%
active: A498 renal -4.26% | CCRF-CEM leukemia -14.6% | MOLT-4 leukemia -36.6%

O=C(c1ccccc1)C(CCc1ccccn1)CCc1ccccn1
inactive: SK-MEL-2 melanoma 96.1% | EKVX NSCLC 107% | SN12C renal 95.7% | UO-31 renal 75.1% | TK-10 renal 97.3% | ACHN renal 106% | CAKI-1 renal 106% | A498 renal 100% | CCRF-CEM leukemia 95.3% | MOLT-4 leukemia 99%

O=C(/C=C/c1ccccc1)c1c[nH]c2ccccc2c1=O
active: SN12C renal 8.29% | UO-31 renal 4.93% | CAKI-1 renal 4.66% | A498 renal -6.19% | CCRF-CEM leukemia -12.2% | MOLT-4 leukemia 9.81%
inactive: SK-MEL-2 melanoma 95.5% | EKVX NSCLC 36.3% | TK-10 renal 22.5% | ACHN renal 11.6%

CCN1C(=O)N(CC)C2C1NC(=O)N2/N=C/C=C/c1ccccc1 (stereo not given)
inactive: SK-MEL-2 melanoma 34.3% | EKVX NSCLC 53.8% | SN12C renal 61.3% | UO-31 renal 57.6% | TK-10 renal 69.3% | ACHN renal 48.1% | CAKI-1 renal 47.2% | A498 renal 25.2% | CCRF-CEM leukemia 19.1% | MOLT-4 leukemia 43.7%

CCOC(=O)Cc1cc(Br)c(OCc2ccccc2)c(Br)c1
inactive: SK-MEL-2 melanoma 94.8% | EKVX NSCLC 90.9% | SN12C renal 88.9% | UO-31 renal 80.5% | TK-10 renal 96.8% | ACHN renal 92% | CAKI-1 renal 77.2% | A498 renal 109% | CCRF-CEM leukemia 95.4% | MOLT-4 leukemia 77.2%

Nc1ncnc2c1N=C(c1ccc3c(c1)OCO3)CC(c1ccc(Cl)cc1)N2 (stereo not given)
active: CCRF-CEM leukemia -33.1%
inactive: SK-MEL-2 melanoma 58.1% | EKVX NSCLC 71.1% | SN12C renal 93.3% | UO-31 renal 55.8% | TK-10 renal 99.7% | ACHN renal 77.8% | CAKI-1 renal 74% | A498 renal 87% | MOLT-4 leukemia 69.4%

O=C(N/N=C/c1ccccc1O)c1ccncc1
inactive: SK-MEL-2 melanoma 55.9% | EKVX NSCLC 36.9% | SN12C renal 78% | UO-31 renal 33.5% | TK-10 renal 57.7% | ACHN renal 56.8% | CAKI-1 renal 41.3% | A498 renal 87.7% | CCRF-CEM leukemia 29.1%
active: MOLT-4 leukemia 9.31%

CCCCCCCCCCCCCC1=NC(C)(C)CN1C(C)C
inactive: A498 renal 87.7%
active: SK-MEL-2 melanoma -66.3% | EKVX NSCLC -2.5% | SN12C renal 9.87% | UO-31 renal -65.1% | TK-10 renal -73% | ACHN renal -67.2% | CAKI-1 renal -67% | CCRF-CEM leukemia -44.1% | MOLT-4 leukemia -58.5%

COc1ccc(C(=O)OC2C(OC3C(O)COC(O[C@H]4C[C@H]5[C@@H]6CC=C7C[C@@H](O)CC[C@]7(C)[C@H]6CC[C@]5(C)[C@H]4[C@H](C)C(=O)CCC(C)C)C3OC(C)=O)OCC(O)C2O)cc1 (stereo not given in full)
inactive: SN12C renal 44.3% | ACHN renal 28.6%
active: SK-MEL-2 melanoma -52% | EKVX NSCLC 7.53% | UO-31 renal -35.7% | TK-10 renal -20.1% | CAKI-1 renal -31.1% | A498 renal -82.2% | CCRF-CEM leukemia -23.2% | MOLT-4 leukemia -42.4%

CCNC(=O)c1ccc2c(c1)nc(-c1ccc(Cl)cc1)n2-c1cc(C(C)(C)C)[nH]n1
inactive: SK-MEL-2 melanoma 46.6% | EKVX NSCLC 42.8% | SN12C renal 76.4% | UO-31 renal 37.5% | TK-10 renal 89.7% | ACHN renal 52% | CAKI-1 renal 18.5% | A498 renal 57.9% | CCRF-CEM leukemia 34.3% | MOLT-4 leukemia 20.9%

COc1ccc2nc3ccccc3c(NCc3ccc(Cl)cc3)c2c1
inactive: SK-MEL-2 melanoma 71.3% | EKVX NSCLC 33.8% | SN12C renal 22.1% | TK-10 renal 52.9% | ACHN renal 17.1% | CAKI-1 renal 21.4%
active: UO-31 renal 1.86% | A498 renal 8.58% | CCRF-CEM leukemia 8.43% | MOLT-4 leukemia -8.25%
